Measured values: ChEMBL document CHEMBL4513216, “Probing the Open Global Health Chemical Diversity Library for Multistage-Active Starting Points for Next-Generation Antimalarials” (ACS Infect Dis, 2020)
The campaign covered roughly 69,000 compounds. About 8,600 (12%) showed an effect of 50% or more. The sample holds strong results, similar compounds and a random draw of the others, so the mix is not that of the screen.

tested on: Plasmodium berghei; test: Screen against P. berghei liver stage (PbLuc), transformed with Luciferase, at 10uM; format: functional, HepG2; settings: tested at 10 uM

SMILES	INHIBITION
O=C(Nc1cccnc1)[C@H]1C[C@H]2OCC[C@H]2N(C(=O)c2ccsc2)C1	3.41%
CN(C1CCN(c2ccccn2)CC1)S(=O)(=O)c1ccccc1F	21.5%
O=C1CNc2ncnc(Nc3cnn(Cc4ccccc4F)c3)c2N1	33.5%
CC(C)(NCC(=O)NC(=O)NC1CC1)c1ccc2c(c1)OCO2	43.3%
c1ccc(-c2nc(CN3CCOC(Cn4cncn4)C3)cs2)cc1 (stereo not drawn)	18.2%
CC1CN(c2ncnc3sccc23)CCN1c1nccs1 (stereo not drawn)	60.2%
CCn1nc(C)c(NC(=O)CN2CCN(C(C)=O)CC2)c1C	-4.23%
Cc1nc(NCC23CCCN2CCC3)cc(C2CCCNC2)n1 (stereo not drawn)	-71.1%
N[C@@H]1CC[C@H](C(=O)NCCn2cc(Cl)cn2)C1	60.1%
CCc1cnc(C)nc1NCCC(=O)N1CCC(C)CC1	-21.1%
CCc1nccn1C1CCCN(C(=O)c2cnn3cccnc23)C1 (stereo not drawn)	55.4%
CC(C)NC(=O)[C@@H]1CC[C@@H]2[C@@H](CCN2Cc2ccc3ccccc3n2)O1	31.9%
Cc1cccc(CN2C[C@@H]3COC[C@]3(COc3ccc(C#N)cn3)C2)n1	6.8%
CCCN(Cc1cnn(C)c1)S(=O)(=O)c1cccc(F)c1C#N	-43.6%
Cc1ccsc1C(=O)N1CC2CC1(C(=O)NCC1CC1)C2	23.5%
COCCNC(=O)CCNc1cc(C)nc(-c2ccncc2)n1	24%
Cc1nc(C)c(CC(=O)N2C[C@@H]3CC[C@H]2CN(c2cnccn2)C3)s1	-102%
O=C1[C@@H]2CCN(Cc3ccccn3)C[C@@H]2OCCN1c1ccccc1	10.1%
Cc1cc2ccccc2n1CCC(=O)N1CCN(C)CC1C(N)=O (stereo not drawn)	34.9%
CN1CCC(NC(=O)c2cc(Br)cc(Cl)c2O)C1=O (stereo not drawn)	20%
O=C(Cn1ccc2ccc(F)cc21)NCc1ccc(C(=O)O)cc1	6%
CC(c1nnc(-c2cccs2)o1)N1CCc2cncnc2C1 (stereo not drawn)	-18.5%
Cc1cnc(N2CCC3(CC2)CN(c2ccsc2)C(=O)CO3)nc1	53.9%
NC(=O)CCn1cc(CNCc2csc(N)n2)c2ccccc21	60.9%
CCn1ccnc1CN1CCN(CC(O)CN2CCOCC2)CC1 (stereo not drawn)	12.415%
Cc1nn(C)c(N2CCOCC2)c1CNCc1ccc(N(C)C)nc1	51.1%
Cc1nnc(NC(=O)NCC(C)N2CCOCC2)s1 (stereo not drawn)	2.05%

SMILES	INHIBITION
CNC(=O)C1(c2cnccn2)CCCN1C(=O)c1ccccc1F (stereo not drawn)	13.5%
COc1ccc2c(c1)sc(=NC(=O)CSCC(=O)Nc1nccs1)n2C	51%
CC(=O)N1CCC2(CC1)CC(NS(C)(=O)=O)c1ccccc1O2 (stereo not drawn)	25.9%
Cc1cc(C)c(CNC(=O)CCC2CCCO2)c(=O)[nH]1 (stereo not drawn)	11.45%
Cc1cc(C(=O)NC2(c3cccc(F)c3)CCOCC2)no1	20.6%
COCC(=O)N1C[C@H]2CNC[C@@]2(C(=O)NCc2c(C)noc2C)C1	-31.9%
O=S(=O)(NCCCN1CCCC1)c1cc(F)cc(F)c1	71.3%
CCCS(=O)(=O)NCC(C)c1ccc(F)c(F)c1 (stereo not drawn)	10%
CCn1cc(CN2CCN(Cc3cccc(OC)c3)C(=O)C2)cc1C#N	56.3%
Cn1c(CN2CCCC(Cn3cncn3)C2)nc2ccccc21 (stereo not drawn)	33.1%
CNC(=O)[C@@H]1C[C@H]2CN(Cc3csc(C)n3)C[C@H]2N1C(C)C	42.4%
Cc1cccc(-c2nnc(C(C)NCCn3cc(C)cn3)o2)c1 (stereo not drawn)	17.9%
CCN(CC)C(=O)CNC(=O)N1CCC(c2ccc(OC)cc2)C1 (stereo not drawn)	21.7%
Cn1ccnc1Sc1ncc(C(=O)N2CCCCC2)cc1Cl	27.6%
Fc1ccc(OCC2CCCO2)c(NCc2cn3cccnc3n2)c1 (stereo not drawn)	59.3%
Cc1cc(N2C[C@H](NC(=O)C3(C#N)CCOCC3)[C@@H](C(C)C)C2)ccn1	30.7%
O=C(c1cnccn1)N1CCC(CN2CCOCC2)CC1	30%
CNc1ncccc1C(=O)N1CCCC2(C1)C(=O)N(C)c1ccccc12 (stereo not drawn)	-4.35%
Cc1noc(C)c1CN1CCOCC12CCN(c1ncccn1)CC2	47.5%
O=C1CC(c2ccc3c(c2)OCO3)c2c(n3ccsc3nc2=O)N1 (stereo not drawn)	5.85%
c1cnc(N2CCC3(CCN(CC4CC4)CC3)CC2)nc1	-5.69%
NCCc1cccc(CN2CCN(c3ccccc3)C(=O)C2)c1	26.8%
CN1CCC2(CC1)CN(C(=O)c1cccnc1)c1ccc(Cl)cc12	26.7%
Cc1c[nH]nc1C1CCCN1Cc1ncc[nH]1 (stereo not drawn)	-12.3%
CCc1ccc(CN2CCCn3c(nc(Cn4ccnc4)cc3=O)C2)o1	-2.17%
CC(=O)c1ccc(-n2c(C)cn(CCS(C)(=O)=O)c2=O)cc1	55.6%
